Results reported in PubChem BioAssay (NCATS).
Values without a mark were called inactive. No stated cut-off is given here; in the data, active means potency below about 10 µM; inactive means the rest.
Potency means the concentration at half of the fitted maximal effect.

These compounds were tested against Lysosomal acid glucosylceramidase (Homo sapiens) (UniProt P04062) (assay: Glucocerebrosidase-p2 (AID 348)). Conditions: purified GBA, blue fluorogenic substrate, 40 min.
Sequence of Lysosomal acid glucosylceramidase (Homo sapiens) (P04062 whole entry, looked up): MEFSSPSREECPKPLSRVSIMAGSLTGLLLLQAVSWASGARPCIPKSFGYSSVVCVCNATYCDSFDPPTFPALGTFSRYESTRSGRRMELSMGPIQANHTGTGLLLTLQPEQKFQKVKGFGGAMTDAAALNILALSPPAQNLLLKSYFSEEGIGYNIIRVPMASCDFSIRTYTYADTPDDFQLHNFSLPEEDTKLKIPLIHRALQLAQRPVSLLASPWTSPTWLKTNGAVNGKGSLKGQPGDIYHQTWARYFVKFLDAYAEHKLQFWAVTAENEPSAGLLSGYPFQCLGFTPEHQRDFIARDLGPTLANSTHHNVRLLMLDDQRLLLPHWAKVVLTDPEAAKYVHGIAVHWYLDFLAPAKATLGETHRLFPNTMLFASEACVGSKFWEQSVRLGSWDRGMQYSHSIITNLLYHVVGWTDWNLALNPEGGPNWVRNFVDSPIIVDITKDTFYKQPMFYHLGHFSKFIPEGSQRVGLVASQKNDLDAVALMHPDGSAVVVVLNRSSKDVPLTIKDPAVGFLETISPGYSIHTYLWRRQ
How it was run: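 Compounds titrated from 0.6 nM upwards against 0.2 nM enzyme in pH 5.9 citric acid/KH2PO4, taurocholate, tween-20; blue fluorogenic substrate 80 uM, 40 min room temperature, stopped and read Ex 365/Em 440 for AC50.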
Work on `COc1ccc2[nH]cc(CCNc3ncncc3-c3ccccc3C(F)(F)F)c2c1` yielded a Potency greater than 11.4 µM.
`COc1ccccc1CNc1nc(-c2cccc(NS(C)(=O)=O)c2)nc2ccccc12` showed a Potency greater than 11.4 µM.
Work on `COc1cccc(Cn2c(=O)cnc3cnc(N(C)C)nc32)c1` yielded a Potency greater than 11.4 µM.
With `CNc1ncncc1-c1ccccc1CN(C)C` the Potency was greater than 11.4 µM.
With `CN(C)C(=O)c1ccc(-c2ccc3ncnc(Nc4ccc(F)cc4)c3c2)cc1` the Potency was greater than 11.4 µM.
With `c1ccc2c(NCCN3CCOCC3)nc(-c3ccc4c(c3)OCO4)nc2c1` the Potency was greater than 11.4 µM.
In the case of `CN1CCN(c2nc(-c3ccoc3)nc3ccccc23)CC1`, the Potency was greater than 11.4 µM.
Compound `CN(C)c1nc(-c2cccc(NS(C)(=O)=O)c2)nc2ccccc12` has a Potency greater than 11.4 µM.
Work on `CN1CCN(c2nc(-c3cccnc3)nc3ccccc23)CC1` yielded a Potency greater than 11.4 µM.
`O=c1cnc2cnc(N3CCOCC3)nc2n1Cc1cccs1` was tested, and the Potency was greater than 11.4 µM.
`COc1ccccc1CNc1ncncc1-c1ccccc1C(F)(F)F` gave a Potency greater than 11.4 µM.
`COc1ccccc1-c1nccc(N2CCN(C)CC2)n1` showed a Potency greater than 11.4 µM.
For `Cc1nc2cnc(N3CCOCC3)nc2n(CCc2ccccc2)c1=O`, the Potency was greater than 11.4 µM.
Work on `COc1ccccc1CNc1ncnc2ccc(-c3ccc(C(=O)N(C)C)cc3)cc12` yielded a Potency greater than 11.4 µM.
With `c1ccc2c(NCCN3CCOCC3)nc(-c3ccoc3)nc2c1` the Potency was greater than 11.4 µM.
